{
  "source": "PubChem BioAssay AID651692",
  "about": "(Broad Institute, 2012)",
  "note": "Potency and affinity values are given separately. Calls of active or inactive are those of the source.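 Rule for the calls: active = fitted half-maximal concentration for loss of cell signal no higher than twice the top valid tested concentration; inconclusive = flat curve at 30 to 70% inhibition, or poor fit; inactive = flat within 30%, signal rise, or potency above limit.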",
  "data": [
    {"assay": "cytotoxicity toward MDA-MB-231 breast cancer cells – cell-based, CellTiter-Glo luminescence, cherry-pick, cytotoxicity control for RAD54 inhibitor project, dose response (AID 651692);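 note: more negative values mean stronger loss of viable cell signal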", "conditions": "MDA-MB-231 viability, 24 h; series mostly up to 26 µM", "values": [
      {"smiles": "CCCC(c1nnnn1Cc1ccc(OC)cc1)N1CCN(c2ccccc2)CC1", "note": "(stereo unspecified)", "outcome": "inactive"},
      {"smiles": "COc1ccc(-c2cc(NC=O)c3ncc(-c4cccc(C(=O)NCCN(C)C)c4)n3c2)cc1", "outcome": "inactive"},
      {"smiles": "COc1cc2nc(NCCCN3CCN(C)CC3)n3nc(-c4ccccc4)nc3c2cc1OC", "outcome": "inactive"},
      {"smiles": "Cn1nc(-c2ccccc2)cc1NS(=O)(=O)c1ccc(C#N)cc1", "outcome": "inactive"},
      {"smiles": "COc1ccc(-c2nn(C)c3sc(C(=O)NCCN(C)C)cc23)cc1OC", "outcome": "inactive"},
      {"smiles": "COCCCNCCC(CCC(C)C)c1ccc2c(c1)OCO2", "note": "(stereo unspecified)", "outcome": "inactive"},
      {"smiles": "Cc1c(CN(C)C)c2c(n1C)C(=O)c1ccc(Br)cc1-2", "outcome": "inactive"},
      {"smiles": "CN(C)CCCNc1nc2cc(-c3cccc(Cl)c3)sc2c(=O)n1C", "outcome": "inactive"},
      {"smiles": "CN(C)CCNC(=O)c1cccc(-c2cnc3c(NC=O)cc(-c4ccccc4F)cn23)c1", "outcome": "inactive"},
      {"smiles": "CCOc1cc2nc(-c3ccc(OC)c(OC)c3)nc(NCCCN3CCOCC3)c2cc1OC", "outcome": "inactive"},
      {"smiles": "COc1ccc2c(c1)c1ncn(CCN3CCCCC3)c(=O)c1n2C", "outcome": "inactive"},
      {"smiles": "Cc1ccc(Nc2cc(C)nc3c(C)cccc23)cc1", "outcome": "inactive"},
      {"smiles": "COc1ccccc1Nc1nc(NCCCN(C)C)nc(N)c1[N+](=O)[O-]", "outcome": "inactive"},
      {"smiles": "CCn1cc(C(=O)NCCN(C)C)c(=O)c2cc(F)c(N3CCN(C)CC3)cc21", "outcome": "inactive"},
      {"smiles": "Cc1cc(C)c2nc(C)cc(Nc3ccc(C(=O)NCCO)cc3)c2c1", "outcome": "inactive"},
      {"smiles": "COc1ccc(OC)c(Nc2nc(NCCCN(C)C)nc(N)c2[N+](=O)[O-])c1", "outcome": "inactive"},
      {"smiles": "Cc1ccc2nc3c(c(Nc4ccc5c(c4)OCCO5)c2c1)CCC3", "outcome": "inactive"},
      {"smiles": "CCN(CC)CCCNc1nc2ccccc2c2nc(-c3ccncc3)nn12", "outcome": "inactive"},
      {"smiles": "COc1ccc2nc(C)cc(Nc3ccc(N4CCOCC4)cc3)c2c1", "outcome": "inactive"},
      {"smiles": "CCN1CCN(c2cc(C)c3cc(NC(=S)NCCCN4CCc5ccccc5C4)ccc3n2)CC1", "outcome": "inactive"},
      {"smiles": "COc1ccc(OC)c2c(C)cc(NCCN3CCOCC3)nc12", "outcome": "inactive"}
    ]}
  ]
}
